Test in all cases: DAPPL (digital affinity profiling via proximity ligation, sequencing); 10 mM Tris-HCl pH 7.5, 50 mM NaCl, 1 mM DTT, 4% glycerol, room temperature, 30 min; GST-TFs on glutathione beads, 16-mer random dsDNA library, 0.1% formaldehyde crosslink after washing; high values mean tight binding
Common to all, as to conditions: protein: recombinant; tags: N-terminal GST; dsDNA, one strand shown

One test addresses T1, ERF (Homo sapiens, UniProt P50548 1-548).
T1 sequence: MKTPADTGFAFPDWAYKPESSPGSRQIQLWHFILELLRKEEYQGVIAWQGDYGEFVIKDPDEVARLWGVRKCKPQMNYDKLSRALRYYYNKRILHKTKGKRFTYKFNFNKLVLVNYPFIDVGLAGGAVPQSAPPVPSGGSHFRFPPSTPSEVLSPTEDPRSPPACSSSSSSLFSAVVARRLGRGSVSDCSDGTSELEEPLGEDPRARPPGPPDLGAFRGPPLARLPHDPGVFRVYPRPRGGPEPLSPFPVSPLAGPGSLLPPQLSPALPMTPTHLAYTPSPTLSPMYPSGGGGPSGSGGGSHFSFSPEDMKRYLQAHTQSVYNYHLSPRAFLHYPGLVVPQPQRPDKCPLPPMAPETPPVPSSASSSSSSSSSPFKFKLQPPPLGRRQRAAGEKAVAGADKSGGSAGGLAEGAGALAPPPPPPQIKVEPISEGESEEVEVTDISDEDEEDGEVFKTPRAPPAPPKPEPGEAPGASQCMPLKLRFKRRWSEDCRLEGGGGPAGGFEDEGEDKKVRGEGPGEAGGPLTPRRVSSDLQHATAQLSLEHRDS
In a few lines: (§1)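 Yeast served to express human transcription factors as GST fusions, which were then captured on glutathione beads and labelled with DNA barcodes. Pooled with a tag-only sample, they were incubated with 200 nmole of a 16-mer random double-stranded DNA library for 30 min at room temperature in Tris/NaCl/DTT/glycerol buffer, washed, crosslinked with 0.1% formaldehyde, ligated by proximity, amplified by PCR and sequenced. Dividing each hexamer's read frequency for a factor by its frequency for the tag-only sample gives the binding signal.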

Another test deals with T2, ETV3L (Homo sapiens, UniProt Q6ZN32 1-361).
T2 sequence: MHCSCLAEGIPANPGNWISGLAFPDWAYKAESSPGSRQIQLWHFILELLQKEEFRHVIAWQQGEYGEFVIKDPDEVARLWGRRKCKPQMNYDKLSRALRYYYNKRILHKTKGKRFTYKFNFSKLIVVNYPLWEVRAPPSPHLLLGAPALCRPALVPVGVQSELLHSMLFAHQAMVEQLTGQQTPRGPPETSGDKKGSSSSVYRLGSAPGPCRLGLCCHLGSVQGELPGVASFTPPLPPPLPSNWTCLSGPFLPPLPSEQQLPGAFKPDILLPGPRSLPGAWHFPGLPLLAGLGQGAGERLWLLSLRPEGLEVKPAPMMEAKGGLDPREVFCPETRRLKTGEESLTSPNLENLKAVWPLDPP
The gist of the method: as §1

Another test addresses T3, ETS2 (Homo sapiens, UniProt P15036 1-469).
T3 sequence: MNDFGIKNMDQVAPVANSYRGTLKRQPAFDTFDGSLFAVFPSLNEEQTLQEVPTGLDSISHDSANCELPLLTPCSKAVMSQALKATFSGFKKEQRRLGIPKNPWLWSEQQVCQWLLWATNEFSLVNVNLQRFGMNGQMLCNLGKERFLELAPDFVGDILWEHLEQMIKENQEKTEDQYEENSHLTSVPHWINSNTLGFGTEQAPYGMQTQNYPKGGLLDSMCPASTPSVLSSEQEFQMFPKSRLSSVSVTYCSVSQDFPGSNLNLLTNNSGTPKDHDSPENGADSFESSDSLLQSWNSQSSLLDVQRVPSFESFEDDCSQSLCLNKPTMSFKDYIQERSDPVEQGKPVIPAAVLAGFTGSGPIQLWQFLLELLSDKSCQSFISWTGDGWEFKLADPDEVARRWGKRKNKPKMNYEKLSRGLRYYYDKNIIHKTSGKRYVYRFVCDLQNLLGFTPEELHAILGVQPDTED
The gist of the method:
as §1

In the next test the target is T4, SPDEF (Homo sapiens, UniProt O95238 1-335).
T4 sequence: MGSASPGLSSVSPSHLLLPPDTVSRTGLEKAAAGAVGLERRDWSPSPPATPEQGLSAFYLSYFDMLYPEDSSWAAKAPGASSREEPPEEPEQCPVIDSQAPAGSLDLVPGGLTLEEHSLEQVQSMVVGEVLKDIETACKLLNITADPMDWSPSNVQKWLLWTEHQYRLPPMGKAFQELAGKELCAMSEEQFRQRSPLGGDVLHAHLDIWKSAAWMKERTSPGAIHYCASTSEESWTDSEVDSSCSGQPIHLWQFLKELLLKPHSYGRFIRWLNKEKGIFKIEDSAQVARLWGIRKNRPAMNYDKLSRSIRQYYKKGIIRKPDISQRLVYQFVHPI
The gist of the method:
as §1

The target in another test is T5, ETV7 (Homo sapiens, UniProt Q9Y603 1-341).
T5 sequence: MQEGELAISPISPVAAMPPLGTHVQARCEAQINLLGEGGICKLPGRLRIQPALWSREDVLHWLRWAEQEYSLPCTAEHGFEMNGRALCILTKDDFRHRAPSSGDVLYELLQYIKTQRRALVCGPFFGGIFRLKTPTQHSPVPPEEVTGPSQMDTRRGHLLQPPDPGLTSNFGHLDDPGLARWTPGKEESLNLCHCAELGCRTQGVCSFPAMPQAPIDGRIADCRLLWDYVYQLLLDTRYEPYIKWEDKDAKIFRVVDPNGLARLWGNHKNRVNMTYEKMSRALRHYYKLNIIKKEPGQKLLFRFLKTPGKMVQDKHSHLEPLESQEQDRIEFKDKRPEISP
In a few lines: as §1

A further test concerns the target T6, ELF5 (Homo sapiens, UniProt Q9UKW6-2 1-255).
T6 sequence: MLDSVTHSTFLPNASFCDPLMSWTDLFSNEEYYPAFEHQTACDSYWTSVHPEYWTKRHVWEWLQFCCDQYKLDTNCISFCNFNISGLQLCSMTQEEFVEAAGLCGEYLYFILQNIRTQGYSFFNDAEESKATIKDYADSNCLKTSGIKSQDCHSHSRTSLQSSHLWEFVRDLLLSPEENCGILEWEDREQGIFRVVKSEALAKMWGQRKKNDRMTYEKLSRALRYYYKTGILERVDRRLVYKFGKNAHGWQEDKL
In a few lines:
as §1

The next test concerns the target T7, ETV3 (Homo sapiens, UniProt P41162-2 1-143).
T7 sequence: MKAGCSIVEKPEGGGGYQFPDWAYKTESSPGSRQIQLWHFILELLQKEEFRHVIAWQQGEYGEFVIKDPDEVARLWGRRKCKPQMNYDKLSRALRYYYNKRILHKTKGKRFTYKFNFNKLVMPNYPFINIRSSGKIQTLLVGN
The gist of the method: as §1

Another test concerns the target ETV6 (Homo sapiens, UniProt P41212 1-452). The gist of the method: as §1

ETV6, sequence (P41212 whole entry): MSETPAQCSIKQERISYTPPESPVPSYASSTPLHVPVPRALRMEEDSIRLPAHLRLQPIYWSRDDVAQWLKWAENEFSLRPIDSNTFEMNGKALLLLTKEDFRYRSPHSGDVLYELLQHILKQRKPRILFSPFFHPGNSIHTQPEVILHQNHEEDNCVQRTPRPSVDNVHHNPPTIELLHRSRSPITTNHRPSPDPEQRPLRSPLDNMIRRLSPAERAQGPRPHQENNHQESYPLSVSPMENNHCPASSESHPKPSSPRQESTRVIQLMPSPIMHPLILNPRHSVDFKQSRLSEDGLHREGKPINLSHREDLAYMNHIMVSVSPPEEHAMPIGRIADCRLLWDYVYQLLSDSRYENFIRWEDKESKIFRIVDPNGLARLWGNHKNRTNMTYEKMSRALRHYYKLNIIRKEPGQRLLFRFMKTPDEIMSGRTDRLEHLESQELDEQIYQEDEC

Consider GACCTC, for which the binding signal in the test with ERF is 1.52 fold enrichment (6-mer frequency, TF over GST control); with ETV3L it was 1.51 fold enrichment (6-mer frequency, TF over GST control); with ETS2 it was 1.38 fold enrichment (6-mer frequency, TF over GST control); in the test with SPDEF it was 1.29 fold enrichment (6-mer frequency, TF over GST control); in the test with ETV7, 1.33 fold enrichment (6-mer frequency, TF over GST control); in the test with ELF5 it was 1.32 fold enrichment (6-mer frequency, TF over GST control). Moreover, the binding signal with ETV3 was 1.28 fold enrichment (6-mer frequency, TF over GST control); in the test with ETV6, 1.42 fold enrichment (6-mer frequency, TF over GST control).
AGAAAT: the binding signal with ERF is 1.13 fold enrichment (6-mer frequency, TF over GST control); with ETV3L it was 1.17 fold enrichment (6-mer frequency, TF over GST control); with ETS2, 1.21 fold enrichment (6-mer frequency, TF over GST control); with SPDEF it was 1.03 fold enrichment (6-mer frequency, TF over GST control); in the test with ETV7 it was 1.21 fold enrichment (6-mer frequency, TF over GST control); with ELF5 it was 1.15 fold enrichment (6-mer frequency, TF over GST control). Moreover, the binding signal was 1.09 fold enrichment (6-mer frequency, TF over GST control) with ETV3 and 1.18 fold enrichment (6-mer frequency, TF over GST control) in the test with ETV6.
GAAATG: the binding signal is 1.5 fold enrichment (6-mer frequency, TF over GST control) with ERF; 1.59 fold enrichment (6-mer frequency, TF over GST control) with ETV3L; 1.63 fold enrichment (6-mer frequency, TF over GST control) in the test with ETS2; 1.45 fold enrichment (6-mer frequency, TF over GST control) with SPDEF; 1.6 fold enrichment (6-mer frequency, TF over GST control) with ETV7; 1.87 fold enrichment (6-mer frequency, TF over GST control) with ELF5. The binding signal is 1.68 fold enrichment (6-mer frequency, TF over GST control) with ETV3 and 1.75 fold enrichment (6-mer frequency, TF over GST control) in the test with ETV6.
On to TCACTA, for which the binding signal with ERF is 1.24 fold enrichment (6-mer frequency, TF over GST control); with ETV3L, 1.18 fold enrichment (6-mer frequency, TF over GST control); in the test with ETS2 it was 1.25 fold enrichment (6-mer frequency, TF over GST control); with SPDEF, 1.07 fold enrichment (6-mer frequency, TF over GST control); in the test with ETV7, 1.23 fold enrichment (6-mer frequency, TF over GST control); in the test with ELF5, 1.15 fold enrichment (6-mer frequency, TF over GST control). Moreover, the binding signal was 1.05 fold enrichment (6-mer frequency, TF over GST control) with ETV3 and 1.06 fold enrichment (6-mer frequency, TF over GST control) with ETV6.
In the case of TACACG, the binding signal in the test with ERF was 1.06 fold enrichment (6-mer frequency, TF over GST control); with ETV3L it was 1.03 fold enrichment (6-mer frequency, TF over GST control); with ETS2, 1.11 fold enrichment (6-mer frequency, TF over GST control); with SPDEF, 1.18 fold enrichment (6-mer frequency, TF over GST control); with ETV7, 1.15 fold enrichment (6-mer frequency, TF over GST control); with ELF5, 1.13 fold enrichment (6-mer frequency, TF over GST control). The binding signal with ETV3 is 1.08 fold enrichment (6-mer frequency, TF over GST control); with ETV6, 1.07 fold enrichment (6-mer frequency, TF over GST control).
As for TTCACA, the binding signal with ERF was 1.26 fold enrichment (6-mer frequency, TF over GST control); in the test with ETV3L it was 1.21 fold enrichment (6-mer frequency, TF over GST control); in the test with ETS2, 1.23 fold enrichment (6-mer frequency, TF over GST control); in the test with SPDEF, 1.25 fold enrichment (6-mer frequency, TF over GST control); with ETV7, 1.29 fold enrichment (6-mer frequency, TF over GST control); with ELF5, 1.12 fold enrichment (6-mer frequency, TF over GST control). The binding signal with ETV3 is 1.13 fold enrichment (6-mer frequency, TF over GST control); in the test with ETV6 it was 1.13 fold enrichment (6-mer frequency, TF over GST control).
With TGATTC, the binding signal in the test with ERF is 1.07 fold enrichment (6-mer frequency, TF over GST control); with ETV3L, 1.09 fold enrichment (6-mer frequency, TF over GST control); with ETS2, 1.06 fold enrichment (6-mer frequency, TF over GST control); with SPDEF it was 1.04 fold enrichment (6-mer frequency, TF over GST control); with ETV7, 1.13 fold enrichment (6-mer frequency, TF over GST control); with ELF5 it was 1.03 fold enrichment (6-mer frequency, TF over GST control). Moreover, the binding signal with ETV3 was 1.15 fold enrichment (6-mer frequency, TF over GST control); with ETV6, 1.06 fold enrichment (6-mer frequency, TF over GST control).

The values above are taken from paper PMC7862700, “An all-to-all approach to the identification of sequence-specific readers for epigenetic DNA modifications on cytosine”.
